Several values for one entry are separate records, joined by “and”; a condition that tells them apart may be missing. Equal entries are not always repeated. Results filed as inconclusive are left out. Activity calls are given as the source filed them. Calls follow the shape of the dose curve; as a rule, active = well fitted inhibition curve with a large enough effect; inconclusive = small, poorly fitted or top-dose-only effect; inactive = flat fitted curve, though single readings scatter.
% is scaled to controls: 0 for no effect and ±100 for the full control effect; potency is read from the fitted curve at half-maximal effect.

This test deals with KB-3-1. In words: Cytotoxic Profiling of Annotated Libraries Using Quantitative High-Throughput Screening (AID 1296008). Also: nearly all actives have a fitted effect of over 60% in size. The settings on record: Five cell lines viability, CellTiter-Glo ATP luminescence, 48-72 h; max response: active compounds read low. The source says:
Cell-based phenotypic screening is a commonly used approach to discover biological pathways, novel drug targets, chemical probes and high-quality hit-to-lead molecules. Many hits identified from high-throughput screening campaign are ruled out through a series of follow-up potency, selectivity/specificity, and cytotoxicity assays. Prioritization of molecules with little or no cytotoxicity for a more in-depth downstream evaluation influence the future direction of projects, so cytotoxicity profiling of the screening libraries at early stage is essential for increasing the likelihood of candidate success. […] For the annotated library, we also examined the primary targets and mechanistic pathways regularly associated with cell death. To our knowledge, this is the first study to use high-throughput screening to profile large libraries for cytotoxicity assessment in both normal and cancer cell lines. In summary, the results generated here constitutes a valuable resource for the scientific community and provides insight on identifying cytotoxic compounds with particular mechanisms of action, and prioritizing compounds with suitable cytotoxicity profile for further evaluation.
A pintool (Kalypsys) was used to transfer 23 nL of compound solution to the 1536-well assay plates. After 48 or 72 hr incubation at 37 degree Celsius, 5% CO2 and 95% humidity, 2.5 uL of CellTiter-Glo (Promega) was dispensed into each well using a dispenser (Aspect Automation, St. Paul, MN) with solenoid valves (Lee Valves, Westbrook CT). Plates were left at room temperature for 10 min before imaging the ATP-coupled luminescence using a ViewLux microplate imager (PerkinElmer, Waltham, MA).
On the technique in general: Cellular ATP, detected with luciferase, serves as a proxy for viable cell number.
For `CCCc1cc(=O)[nH]c(=S)[nH]1`, the compound was classed as inactive and the max response was 0.476% (inactive). `CN(C)c1ccc(O)c2c1C[C@H]1C[C@H]3[C@H](N(C)C)C(=O)C(C(N)=O)=C(O)[C@@]3(O)C(=O)C1=C2O`: the max response is 5.11% (inactive) and -5.52% (inactive) and -6.53% (inactive). On to `CC(=O)O[C@H]1C(=O)[C@@]2(C)C([C@H](OC(=O)c3ccccc3)[C@]3(O)C[C@H](OC(=O)[C@H](O)[C@@H](NC(=O)c4ccccc4)c4ccccc4)C(C)=C1C3(C)C)[C@]1(OC(C)=O)CO[C@@H]1C[C@@H]2O` (stereo partly specified), for which the Potency is 1 nM (active) and 7.2 nM (active). `CCC(C)(Oc1ccc(C2(c3ccc(OC(C)(CC)C(=O)O)cc3)CCCCC2)cc1)C(=O)O` (stereo unspecified): the max response was -0.0453% (inactive) and 5.37% (inactive); the compound was classed as inactive.

For the compound `O=C(OC1C[C@H]2CC[C@@H](C1)[N+]21CCCC1)C(O)(c1ccccc1)c1ccccc1` (stereo partly specified), the max response was 8.48% (inactive) and 5.72% (inactive). Regarding `COc1ccccc1N1CCN(CCN(C(=O)C2CCCCC2)c2ccccn2)CC1`, the max response is -8.11% (inactive) and 2.92% (inactive). Turning to `CN(C)CCCC1(c2ccc(F)cc2)OCc2cc(C#N)ccc21` (stereo unspecified), the max response was -8.3% (inactive) and 1.59% (inactive).

Take `COc1ccc(C2(C#N)CCC(C(=O)O)CC2)cc1OC1CCCC1` (stereo unspecified): the max response was 6.11% (inactive) and 7.73% (inactive) and 2.33% (inactive).

On to `CN(C)c1ccc2nc3ccc(=[N+](C)C)cc-3sc2c1`, for which the Potency is 2.09 µM (active) and 6.51 µM (active). Take `O=C1c2ccccc2-c2n[nH]c3cccc1c23`: the max response was -0.484% (inactive). For the compound `CCN(CC)CCOc1ccc(Cc2ccccc2)cc1`, the max response is -7.39% (inactive) and -3.92% (inactive). In the case of `COC(=O)C1=C(C)NC(C)=C(C(=O)OC(C)C)C1c1cccc2nonc12` (stereo unspecified), the max response was 5.12% (inactive) and -6.21% (inactive). For the compound `CCCCC(CC)COC(=O)C(C#N)=C(c1ccccc1)c1ccccc1` (stereo unspecified), the compound was classed as inactive. In the case of `COc1cc2c(cc1OC)C1CC(=O)C(CC(C)C)CN1CC2` (stereo unspecified), the max response was -0.991% (inactive). Turning to `CC(C)C[C@H](NC(=O)[C@H](Cc1ccccc1)NC(=O)c1cnccn1)B(O)O`, the Potency is 58 nM (active) and 105 nM (active). On to `OC(CN1CCN(c2cccc(Cl)c2)CC1)C(c1ccccc1)c1ccccc1` (stereo unspecified), for which the max response was -12.1% (inactive) and -1.2% (inactive).

Regarding `N=C(N=C(N)N)N1CCOCC1`, the max response is -9.57% (inactive) and 4.72% (inactive).

Turning to `O=C1c2c(O)cc(O)cc2OC(c2ccc(O)c(O)c2)C1O` (stereo unspecified), the result was inactive. For the compound `Oc1ccc2ccccc2c1SSc1c(O)ccc2ccccc12`, the max response is 9.23% (inactive). Consider `C[C@]12CCC(=O)C=C1CC[C@@H]1[C@H]2[C@@H](O)C[C@@]2(C)[C@H]1CC[C@]2(O)C(=O)CO`, for which the max response is 33.4% (inactive). In the case of `CCCCc1ccc2nc(NC(=O)OC)[nH]c2c1`, the Potency was 0.0235 µM (active). Turning to `CNC[C@@H](O)[C@@H](O)[C@H](O)[C@H](O)CO`, the max response is 5.74% (inactive).

On to `CS(=O)(=O)OCCCCOS(C)(=O)=O`, for which the max response is 2.33% (inactive) and 4.33% (inactive). `COC(=O)C1=C(C)NC(C)=C(C(=O)OCCCN2CCC(c3ccccc3)(c3ccccc3)CC2)C1c1cccc([N+](=O)[O-])c1` (stereo unspecified): the max response is 0.505% (inactive). Regarding `CC1(C)C(=O)N(CCN2CCC(C(=O)c3ccc(F)cc3)CC2)c2ccccc21`, the max response was 2.39% (inactive). For the compound `S=c1nc[nH]c2nc[nH]c12`, the Potency was 7.43 µM (active). Consider `O=C1CCc2ccc(OCCCCN3CCN(c4cccc(Cl)c4Cl)CC3)cc2N1`, for which the max response is -20.7% (inactive). `COc1c(O)cc2c(c1O)[C@@H]1O[C@H](CO)[C@@H](O)[C@H](O)[C@H]1OC2=O`: the max response was 6.75% (inactive) and -4.18% (inactive) and 5.95% (inactive). For the compound `CN(C)CCc1c[nH]c2ccc(Cn3cncn3)cc12`, the max response is 8.57% (inactive) and the compound was called inactive.

Consider `CC(C)c1ccc2c(c1)c(SC(C)(C)C)c(CC(C)(C)C(=O)O)n2Cc1ccc(Cl)cc1`, for which the max response is -8.99% (inactive). Consider `Nc1cccc2c1CN(C1CCC(=O)NC1=O)C2=O` (stereo unspecified), for which the max response was 2.15% (inactive) and 5.39% (inactive). On to `CC(=O)Nc1ccc(O)cc1`, for which the max response was 23.8% (inactive) and 2.6% (inactive). As to `CCCS(=O)c1ccc2nc(NC(=O)OC)[nH]c2c1` (stereo unspecified), the Potency was 20.6 µM (active). In the case of `Nc1nc(OCc2ccccc2)c2[nH]cnc2n1`, the max response is 5.98% (inactive).

As to `Cc1cc(=O)oc2cc(O)ccc12`, the max response is 2.35% (inactive) and 1.97% (inactive). Regarding `Clc1ccc2c(N3CCN(CCCN4CCN(c5ccnc6cc(Cl)ccc56)CC4)CC3)ccnc2c1`, the max response was 3.7% (inactive).

For `N[C@@H](Cc1cc(I)c(Oc2cc(I)c(O)c(I)c2)c(I)c1)C(=O)O`, the max response is -0.982% (inactive) and 2.52% (inactive); the compound was called inactive.

For the origin of these results see PubChem BioAssay (NCATS).
